Activity calls are given as the source filed them.
Key:
Albumin (Bos taurus) = Albumin (Bos taurus) (UniProt P02769); assay: compounds binding labelled BSA control protein – biochemical, small-molecule microarray, Alexa647 label, 635/667 nm fluorescence, artefact control for SMM control protein annotation, profiling panel (AID 1118); details: BSA-A647 binding, fluorescence 635 nm, higher = more signal;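 also: score merges 667 nm emission intensity and signal-to-noise per printed compound spot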
[1] = probe aXIP binding to arrayed compounds – biochemical, NeuroSMM set, 635/667 nm fluorescence, primary screen (AID 1119); details: small-molecule microarray, higher = more signal, called active from +8 up or from −8 down;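 also: probe is the protein aXip251-270 applied at 1 µg/mL to compound-printed slides; binding of probe to printed compounds measured as 667 nm fluorescence plus signal to noise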
[2] = probe aNOTCH3 binding on compound microarray – biochemical, small-molecule microarray, 635/667 nm fluorescence, primary screen (AID 1120); details: higher = more signal;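 also: probe is a biotin-tagged antibody raised against NOTCH3 rather than NOTCH3 protein; score merges spot fluorescence near 667 nm with spot signal to noise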
[3] = probe aNOTCH2 binding on compound microarray – biochemical, small-molecule microarray, 635/667 nm fluorescence, primary screen (AID 1121); details: higher = more signal;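 also: score merges feature fluorescence read at 667 nm with its signal to noise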
[4] = biological target: Carbonic anhydrase 2 (Homo sapiens) (UniProt P00918); assay: compounds binding carbonic anhydrase 2 – biochemical, small-molecule microarray, Alexa647-labelled CAII, profiling panel (AID 1122); details: CAII-A647 binding fluorescence, higher = more signal
[5] = COS7 lysate on small-molecule microarray, probe aHis, 635 nm (AID 1123); details: COS7 cell lysate, fluorescence, higher = more signal;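 also: z-score combines 667nm fluorescence intensity with signal-to-noise per printed compound spot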
[6] = probe aLAP1 signal on lysate-treated microarray – cell lysate, small-molecule microarray, COS7 lysate, primary screen (AID 1124); details: probe aLAP1, fluorescence, higher = more signal;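 also: lysate comes from COS7 cells expressing LAP1 and is applied at 0.3 µg/mL; score merges spot fluorescence near 667 nm with signal-to-noise over triplicate slides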
Sam68 (KHDRBS1) = assay: compounds binding KHDRBS1 protein – biochemical, small-molecule microarray, 635 nm fluorescence, primary screen (AID 1125); details: higher = more signal;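 also: score merges 667 nm channel intensity with signal to noise over triplicate slides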
[7] = test system: Chordin-like protein 2 (CHRDL2); assay: compounds binding chordin-like 2 – biochemical, small-molecule microarray, 635 nm fluorescence, primary screen (AID 1126); details: fluorescence 635 nm, higher = more signal;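 also: printed compound slides probed with Chrdl2 protein at 4 µg/mL for 1 h at 4 C; score merges 667 nm emission intensity with signal to noise over three replicate slides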
[8] = biological target: Concanavalin-A (Canavalia ensiformis) (UniProt P02866); assay: compounds binding concanavalin A lectin – biochemical, small-molecule microarray, Alexa647 label, 635 nm, artefact control for SMM control protein annotation, primary screen (AID 1127); details: ConA-A647 binding fluorescence, higher = more signal;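 also: z combines 667 nm emission intensity with signal-to-noise across three replicate slides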
Concanavalin-A (Canavalia ensiformis), sequence (P02866 whole entry, looked up): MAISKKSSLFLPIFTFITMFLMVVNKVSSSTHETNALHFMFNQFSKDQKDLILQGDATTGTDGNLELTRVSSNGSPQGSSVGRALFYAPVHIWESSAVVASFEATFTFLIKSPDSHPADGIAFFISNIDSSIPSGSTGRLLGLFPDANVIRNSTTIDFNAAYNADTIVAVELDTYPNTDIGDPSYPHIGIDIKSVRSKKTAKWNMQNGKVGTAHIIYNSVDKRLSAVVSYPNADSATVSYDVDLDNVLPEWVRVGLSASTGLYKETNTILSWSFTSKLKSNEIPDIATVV

Albumin (Bos taurus), sequence (P02769 whole entry, looked up): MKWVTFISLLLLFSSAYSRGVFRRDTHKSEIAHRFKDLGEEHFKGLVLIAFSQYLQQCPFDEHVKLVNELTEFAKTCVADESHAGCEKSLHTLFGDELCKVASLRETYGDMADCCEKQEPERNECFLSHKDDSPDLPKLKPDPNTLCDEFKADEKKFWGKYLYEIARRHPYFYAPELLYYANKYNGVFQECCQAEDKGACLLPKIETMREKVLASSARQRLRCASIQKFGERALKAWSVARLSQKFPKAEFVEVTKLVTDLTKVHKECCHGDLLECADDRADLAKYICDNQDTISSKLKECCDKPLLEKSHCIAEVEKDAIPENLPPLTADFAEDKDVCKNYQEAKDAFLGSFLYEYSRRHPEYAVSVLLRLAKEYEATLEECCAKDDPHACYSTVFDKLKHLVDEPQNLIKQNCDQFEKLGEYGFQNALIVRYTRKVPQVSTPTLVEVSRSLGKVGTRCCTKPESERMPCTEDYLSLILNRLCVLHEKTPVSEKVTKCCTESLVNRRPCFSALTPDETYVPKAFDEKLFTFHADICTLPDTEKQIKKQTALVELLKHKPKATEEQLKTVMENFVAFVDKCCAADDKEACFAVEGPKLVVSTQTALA

SMILES: C=CCC(OC(C)=O)[C@@H]1[C@@H](N(Cc2ccc(-c3ccccc3)cc2)C(=O)c2cccc3ccccc23)c2cc(OCCCO)ccc2N1C(=O)Cc1ccc2ccccc2c1 (stereo not given in full)
- composite z-score (Albumin (Bos taurus)): 0.413
- composite Z-score [1]: -0.277 (inactive)
- composite z-score [2]: -0.0345
- composite z-score [3]: -0.0891
- composite z-score [4]: -0.0417
- composite z-score [5]: 0.321
- composite z-score [6]: 0.194
- composite z-score (Sam68 (KHDRBS1)): -0.35
- composite z-score [7]: -0.133
- composite z-score [8]: -0.353

SMILES: C=CCOC(=O)[C@@H]1[C@H]2C(=O)O[C@H](c3ccccc3)[C@H](c3ccccc3)N2[C@H](c2ccc(OCCOC(=O)[C@H]3C[C@H]4C(=O)N[C@@H](CCCC[N+](C)(C)C)C(=O)N4[C@H]3c3ccc(O)cc3)cc2)[C@@]12C(=O)Nc1ccc(I)cc12
- composite z-score (Albumin (Bos taurus)): -0.914
- composite Z-score [1]: 4.1 (inactive)
- composite z-score [2]: 0.147
- composite z-score [3]: -0.0843
- composite z-score [4]: 0.534
- composite z-score [5]: 2.74
- composite z-score [6]: 0.577
- composite z-score (Sam68 (KHDRBS1)): 1.3
- composite z-score [7]: 1.16
- composite z-score [8]: 1.19

SMILES: CC(C)NC(=O)[C@@]1(C)c2ccccc2C(=O)N(C(C)C)[C@H]1c1ccc(CO)cc1
- composite z-score (Albumin (Bos taurus)): 0.177
- composite Z-score [1]: 0.22 (inactive)
- composite z-score [2]: -0.471
- composite z-score [3]: -0.132
- composite z-score [4]: 0.541
- composite z-score [5]: 2.61
- composite z-score [6]: -0.217
- composite z-score (Sam68 (KHDRBS1)): 0.121
- composite z-score [7]: -2.33
- composite z-score [8]: -0.233

SMILES: COCCOC(=O)N1C(=O)[C@@]2(c3cc(C#CCC(C(=O)OC)C(=O)OC)ccc31)[C@H](c1ccc(OCCO)cc1)N1[C@H](c3ccccc3)[C@H](c3ccccc3)OC(=O)[C@H]1[C@@H]2C(=O)N1CCN(c2ncccn2)CC1
- composite z-score (Albumin (Bos taurus)): 0.758
- composite Z-score [1]: -0.341 (inactive)
- composite z-score [2]: 0.196
- composite z-score [3]: -0.14
- composite z-score [4]: 0.35
- composite z-score [5]: 2.33
- composite z-score [6]: 0.265
- composite z-score (Sam68 (KHDRBS1)): 1.29
- composite z-score [7]: 0.293
- composite z-score [8]: 1.1

SMILES: O=C1c2ccccc2[C@](Cc2ccccc2I)(C(=O)NCc2ccccc2)[C@H](c2ccc(CO)cc2)N1C1CCCCC1
- composite z-score (Albumin (Bos taurus)): 0.861
- composite Z-score [1]: 0.534 (inactive)
- composite z-score [2]: 0.16
- composite z-score [3]: -0.0997
- composite z-score [4]: 0.601
- composite z-score [5]: 1.21
- composite z-score [6]: 0.576
- composite z-score (Sam68 (KHDRBS1)): 1.12
- composite z-score [7]: 0.271
- composite z-score [8]: 1.23

SMILES: CC(=O)N1Cc2ccccc2C[C@]2(N=C(c3ccc(OCCCO)cc3)O[C@@H]2c2ccccc2)C1=O
- composite z-score (Albumin (Bos taurus)): -0.569
- composite Z-score [1]: 0.581 (inactive)
- composite z-score [2]: 0.0242
- composite z-score [3]: -0.0424
- composite z-score [4]: 0.552
- composite z-score [5]: 2.87
- composite z-score [6]: 0.451
- composite z-score (Sam68 (KHDRBS1)): 1.3
- composite z-score [7]: 0.15
- composite z-score [8]: 1.13

SMILES: COCCCNC(=O)[C@]1(Cc2ccccc2CN=[N+]=[N-])N=C(c2ccc(OCCCO)cc2)O[C@@H]1c1ccccc1
- composite z-score (Albumin (Bos taurus)): 0.867
- composite Z-score [1]: -0.337 (inactive)
- composite z-score [2]: 0.289
- composite z-score [3]: -0.0633
- composite z-score [4]: 0.548
- composite z-score [5]: 1.91
- composite z-score [6]: 0.785
- composite z-score (Sam68 (KHDRBS1)): 0.997
- composite z-score [7]: -0.474
- composite z-score [8]: 1

SMILES: C=C[C@@H](COC(C)=O)NS(=O)(=O)c1ccc(Br)cc1
- composite z-score (Albumin (Bos taurus)): -0.0541
- composite Z-score [1]: 0.486 (inactive)
- composite z-score [2]: -0.0728
- composite z-score [3]: -0.0859
- composite z-score [4]: 0.28
- composite z-score [5]: 0.151
- composite z-score [6]: -0.0973
- composite z-score (Sam68 (KHDRBS1)): 0.597
- composite z-score [7]: 0.0699
- composite z-score [8]: 0.205

SMILES: C[n+]1ccc(CCCO)cc1
- composite z-score (Albumin (Bos taurus)): -0.911
- composite Z-score [1]: 0.165 (inactive)
- composite z-score [2]: 0.182
- composite z-score [3]: -0.0211
- composite z-score [4]: 0.321
- composite z-score [5]: 2.53
- composite z-score [6]: 1.6
- composite z-score (Sam68 (KHDRBS1)): 0.0844
- composite z-score [7]: 0.127
- composite z-score [8]: -0.0858

SMILES: [N-]=[N+]=NCc1ccccc1C[C@]1(C(=O)NCC(O)CO)N=C(c2ccc(OCCCO)cc2)O[C@H]1c1ccccc1CN=[N+]=[N-] (stereo not given in full)
- composite z-score (Albumin (Bos taurus)): 0.801
- composite Z-score [1]: 0.496 (inactive)
- composite z-score [2]: 0.303
- composite z-score [3]: -0.108
- composite z-score [4]: 0.404
- composite z-score [5]: 3.05
- composite z-score [6]: 0.137
- composite z-score (Sam68 (KHDRBS1)): 1.12
- composite z-score [7]: -0.86
- composite z-score [8]: 1.11

SMILES: COCC(=C=CC[C@H](O)c1cccc(OCCO)c1)C[C@H](O)c1ccccn1
- composite z-score (Albumin (Bos taurus)): 0.0722
- composite Z-score [1]: -0.0402 (inactive)
- composite z-score [2]: -0.004
- composite z-score [3]: -0.145
- composite z-score [4]: 0.778
- composite z-score [5]: 3.79
- composite z-score [6]: 0.369
- composite z-score (Sam68 (KHDRBS1)): 0.52
- composite z-score [7]: -0.0575
- composite z-score [8]: 0.102

SMILES: C#CCNC(=O)[C@H](Cc1ccccc1)NC(=O)[C@@H](N=[N+]=[N-])C(C)C
- composite z-score (Albumin (Bos taurus)): 0.51
- composite Z-score [1]: -0.197 (inactive)
- composite z-score [2]: -0.0431
- composite z-score [3]: -0.134
- composite z-score [4]: 0.179
- composite z-score [5]: 0.88
- composite z-score [6]: 0.0338
- composite z-score (Sam68 (KHDRBS1)): 1.01
- composite z-score [7]: 0.747
- composite z-score [8]: 0.584

SMILES: CN(C)CCCNC(=O)[C@@]1(C)c2ccccc2C(=O)N(Cc2cc(C(F)(F)F)cc(C(F)(F)F)c2)[C@H]1c1ccc(CO)cc1
- composite z-score (Albumin (Bos taurus)): 0.193
- composite Z-score [1]: 0.222 (inactive)
- composite z-score [2]: -0.0984
- composite z-score [3]: -0.0341
- composite z-score [4]: 0.485
- composite z-score [5]: 0.155
- composite z-score [6]: 0.0017
- composite z-score (Sam68 (KHDRBS1)): -0.546
- composite z-score [7]: -1.03
- composite z-score [8]: -1.04

SMILES: COc1ccc([Si](C)(C)[C@@H]2[C@@H](CCO)O[C@]3(C(=O)N(Cc4cccc(N5C(=O)c6ccccc6Oc6ccccc65)c4)c4ccccc43)[C@H]2C)cc1
- composite z-score (Albumin (Bos taurus)): 0.326
- composite Z-score [1]: -0.0368 (inactive)
- composite z-score [2]: -0.157
- composite z-score [3]: -0.0712
- composite z-score [4]: 0.411
- composite z-score [5]: 1.07
- composite z-score [6]: 0.594
- composite z-score (Sam68 (KHDRBS1)): 0.554
- composite z-score [7]: -0.245
- composite z-score [8]: 0.276

SMILES: COc1ccc([Si](C)(C)[C@@H]2[C@@H](CC(=O)N3CCC[C@H]3CO)O[C@]3(C(=O)N(Cc4ccc(N5C(=O)c6cccc7cccc5c67)cc4)c4ccccc43)[C@H]2C)cc1
- composite z-score (Albumin (Bos taurus)): -0.647
- composite Z-score [1]: 0.296 (inactive)
- composite z-score [2]: 0.0996
- composite z-score [3]: -0.148
- composite z-score [4]: 0.447
- composite z-score [5]: 1.77
- composite z-score [6]: 0.323
- composite z-score (Sam68 (KHDRBS1)): 1.29
- composite z-score [7]: 1.3
- composite z-score [8]: 0.892

SMILES: CCOC(=CC(=O)OC)CC(O)c1cccc(Cl)c1 (stereo not given)
- composite z-score (Albumin (Bos taurus)): 0.451
- composite Z-score [1]: -0.114 (inactive)
- composite z-score [2]: -0.17
- composite z-score [3]: -0.176
- composite z-score [4]: 0.606
- composite z-score [5]: 1.47
- composite z-score [6]: 0.49
- composite z-score (Sam68 (KHDRBS1)): 0.505
- composite z-score [7]: -1.42
- composite z-score [8]: 0.0032

SMILES: COCCCNC(=O)[C@]1(CCC(=O)OC(C)(C)C)N=C(c2ccc(OCCCO)cc2)O[C@@H]1c1ccccc1
- composite z-score (Albumin (Bos taurus)): 0.968
- composite Z-score [1]: 0.977 (inactive)
- composite z-score [2]: 0.246
- composite z-score [3]: 0.221
- composite z-score [4]: 0.871
- composite z-score [5]: 3.17
- composite z-score [6]: 0.62
- composite z-score (Sam68 (KHDRBS1)): 0.881
- composite z-score [7]: -0.0833
- composite z-score [8]: -0.354
